Laboratory results: PubChem BioAssay AID651593 (National Center for Advancing Translational Sciences (NCATS), 2012)
Among all 1,100 compounds or so, about 860 (78%) were called active. Not shown: some 19% with an inconclusive outcome. The call rests on the fitted dose curve; in most records, active means well fitted activation curve with a large enough effect; inconclusive means small, poorly fitted or top-dose-only effect; inactive means flat fitted curve, though single readings scatter. So high a share suggests a set chosen from earlier hits. Some of the results follow.

Experiment: qHTS of Nrf2 Activators: Hit Validation in Primary Assay; further: nearly all actives have a fitted effect of over 70% in size
Settings: Nrf2/ARE reporter cell assay; Potency: activation; series mostly up to 46.1 µM
Text: Many diseases have some form of oxidative stress injury and ties to inflammation, causing a host of problems for the patient. The antioxidant response element (ARE) plays an important role in alleviating the harmful effects of oxidative stress. The antioxidant response element (ARE) is a transcriptional regulatory element involved in the activation of genes coding for a number of antioxidant proteins and detoxifying enzymes. These enzymes work in concert to protect tissues from oxidative insults and chemical toxicities in human hepatocytes and immune cells. The protective effects of ARE activation are primarily triggered through Nrf2 (NF-E2-related factor) binding to and activating AREs. It is known that Nrf2 controls the production of over 250 antioxidant and detoxification proteins (Hu et al., 2006), thereby protecting tissues by increasing cellular antioxidant content and suppressing inflammatory signaling pathways. The transcription factor Nrf2 is a central link between oxidative chemicals, such as phenolic antioxidants and electrophilic compounds, and the activation of ARE. Nrf2 levels are constitutively low as a consequence of its interaction with Keap1, which targets its degradation (Zipper and Mulcahy, 2002). Electrophiles react with key cysteine residues in Keap1, releasing Nrf2 and allowing its translocation to the nucleus. Once within the nucleus, Nrf2 complexes with coactivators such as p300, and binds to the AREs to induce gene transcription of cytoprotective enzymes, resulting in the prevention of toxicity. Activation of Nrf2 protects tissues by increasing cellular antioxidant content and suppressing inflammatory signaling pathways. Identifying novel and potent Nrf2 activators by using the AREc32 cell line to detect ARE activation by small molecules will lead to the identification and development of probes to study protective pathways in multiple tissues. These specific probes are essential to study the ARE pathway, and eventually to determine whether this pathway does activate genes that could protect against a host of diseases, including cardiovascular diseases, obesity, diabetes, Alzheimer's, and Parkinson's disease.
This project's aim is to identify novel and potent Nrf2 activators by using the AREc32 cell line to detect ARE activation by small molecules, which will lead to the identification and development of probes to study the ARE pathway.
NIH Chemical Genomics Center [NCGC]
NIH Molecular Libraries Probe Centers Network [MLPCN]
Assay Submitter (PI): Curtis Klaassen, University of Kansas Medical Center
Quantification of ARE activation after compound treatment was measured by the Steady-Glo Luciferase (R) assay system (Promega) in AREc32_fluc stable cells. The Steady-Glo reagent acts by cell lysis and generation of a luminescent signal proportional to ARE activation, through the luciferase reporter in the AREc32 stable cell line. AREc32_fluc cells were harvested from T225 flask and resuspended in phenol red free OPTI-MEM medium with 5% FBS. Then 5 microL of 200,000 cells/mL resuspended cells were dispensed into each well of white, solid bottom, 1536-well tissue culture-treated plates using a Multidrop Combi dispenser. After overnight culture at 37 degrees C with 5% CO2, a total of 23 nL of compounds at 5 selected concentrations from the MLSMR/Sytravon or positive control (40 uM stock of CDDO-IM and 2 mM of tBHQ) in DMSO was transferred to each well of the assay plate using a pintool (Kalypsys, San Diego, CA), and the plates were further incubated at 37 degrees C with 5% CO2 for 24 hours. After that, 2 microL of Steady Glo luminescent substrate mix (Promega) was added to each well. The plate was incubated at room temperature for 30 minutes. The plates were measured on a ViewLux plate reader (PerkinElmer) with clear filter.
Potency means the concentration at half of the fitted maximal effect.

Potency, active:
CC(=O)c1cc2c(cc1NC(=O)CSc1nc3ccccc3o1)OCO2 8200 nM, C/C(=N\NC(=O)CSc1nc2ccccc2s1)c1ccco1 5170 nM, O=C(CSc1nc2cc(Cl)ccc2s1)c1ccco1 1840 nM, O=C(CSc1nc2ccccc2s1)N/N=C/c1ccco1 8200 nM, CC(=NNC(=O)CSc1nc2ccccc2o1)c1ccco1 7310 nM, Cc1cc(C)c(C#N)c(SCC(=O)c2cccs2)n1 5170 nM, CSc1nc(N)nc(SCC(=O)c2ccccc2)c1C#N 7310 nM, Cc1cc(SCC(=O)c2cccs2)nc2ccccc12 2590 nM, Cc1ccnc(SCC(=O)c2ccc(Br)cc2)c1C#N 2310 nM, Cc1cc(C)c(C#N)c(SCC(=O)c2ccccc2)n1 14600 nM, O=C(CN1CCN(Cc2ccccc2)CC1)N/N=C\C=C/c1ccco1 20600 nM, O=C(CN1CCN(Cc2ccccc2Cl)CC1)N/N=C/C=C/c1ccco1 2590 nM, CC(=NNc1ccc2ccccc2n1)c1ccccc1O 3660 nM, CC(=O)OC1(C(C)=O)CCC2C3CC(C(F)(F)F)C4=CC(=O)CCC4(C)C3CCC21C (centres undefined) 4610 nM, Cc1cccc(CC2S/C(=N/N=C/c3ccco3)NC2=O)c1 (centres undefined) 206 nM, O=C1N/C(=N\N=C\c2ccco2)SC1Cc1ccc(F)cc1 (centres undefined) 731 nM, O=C1N/C(=N\N=C\c2ccco2)SC1Cc1ccccc1[N+](=O)[O-] (centres undefined) 2060 nM, O=C(C=Cc1ccco1)c1ccc2ccccc2c1 2590 nM, CC(/C=C/c1ccco1)=N\NC(=O)CNc1ccc2ccccc2c1 16400 nM, CCc1nc(Nc2cccc(F)c2)c2oc3ccccc3c2n1 2910 nM, Cc1nc(Nc2ccccc2F)c2oc3ccccc3c2n1 2310 nM, NC(=O)c1oc2ccccc2c1NC(=O)c1ccccc1 2590 nM, NC(=O)c1oc2ccccc2c1NC(=O)c1ccco1 2310 nM, O=C(Nc1c(O)c2ccccc2[nH]c1=O)c1ccco1 7310 nM, CN1c2ccsc2/C(=N/Nc2ccccc2)CS1(=O)=O 2310 nM, C=C(C)CNC(=S)N/N=C(\C)c1ccc(Cl)s1 2590 nM, CCOc1ccccc1NC(=O)C1COc2ccccc2O1 (centres undefined) 4610 nM, COc1ccc(Cl)cc1NC(=O)C1COc2ccccc2O1 (centres undefined) 2910 nM, O=C(Nc1ccccc1[N+](=O)[O-])C1COc2ccccc2O1 (centres undefined) 4610 nM
